Assay results from PubChem BioAssay AID1347131 (National Center for Advancing Translational Sciences (NCATS), 2019).
The campaign covered roughly 410,000 compounds. About 2,000 (0.49%) were called active. About 8% were inconclusive and are not listed. Only a selection was taken, and actives are over-represented in it overall. A number with no mark means an inactive call. Calls come from the whole dose curve; tested in HEK293 reporter line.

Experiment: qHTS Assay for Foot and Mouth Disease Virus Antivirals: Primary Screen against the MLPCN compound library; note: nearly all actives have a fitted effect of over 55% in size
Conditions: FMDV antiviral cell-based qHTS; series mostly up to 57.9 µM; activity, negative = inhibition: at the top concentration
Potency is the fitted concentration of half-maximal effect.

Q: Which “activity, negative = inhibition” value does the source give for `COc1ccc(C(C)=O)cc1COC(=O)CNC(=O)c1ccccc1F` here?
A: -36.6%

Q: With `Cc1ccc(OCc2nc(-c3ccccn3)no2)c(Br)c1` as the molecule, how does the Potency read?
A: 20 µM (active)

Q: Which Potency does the source give for `COc1ccc(C=NNc2nc3ccccc3s2)cc1` here?
A: 15.8 µM (active)

Q: With `COc1ccc(-c2ccc3c(c2)CN(C(=O)C(C)(C)C)Cc2cnnn2-3)cc1` as the molecule, how does the “activity, negative = inhibition” value read?
A: -30.7%

Q: With `CN(C)S(=O)(=O)c1ccc(C(=O)N2CCC(c3nc4ccccc4o3)CC2)cc1` as the molecule, how does the “activity, negative = inhibition” value read?
A: -38.5%

Q: With `Cc1ccc2nc(NC(=O)CSc3nccn3Cc3ccc(F)cc3)sc2c1` as the molecule, how does the “activity, negative = inhibition” value read?
A: -21.8%

Q: Which “activity, negative = inhibition” value does the source give for `CCc1ccc(S(=O)(=O)N/N=C\c2ccc3c(c2)OCO3)cc1` here?
A: 108%

Q: Which “activity, negative = inhibition” value does the source give for `COc1ccc(NC(=O)CN(C)C(=O)c2cccc(S(=O)(=O)N3CCN(c4ccccc4)CC3)c2)cc1` here?
A: -12%

Q: For `CC(=O)c1cccc(NC(=O)CN2CCc3cc4c(cc3C2C)OCCCO4)c1` (stereo not drawn), which “activity, negative = inhibition” value is on record?
A: -31.7%

Q: Which “activity, negative = inhibition” value does the source give for `Fc1ccc(CN2CCN3CCCC3C2C2CCCCC2)cc1F` (stereo not drawn) here?
A: -43.8%

Q: Which Potency does the source give for `Cc1cc(C(=O)Nc2nc(C)c(C(=O)N(C)C)s2)ccc1[N+](=O)[O-]` here?
A: 15.8 µM (active)

Q: With `COc1ccc(-c2nc(NC(=O)c3c(C)noc3C)sc2C)cc1` as the molecule, how does the “activity, negative = inhibition” value read?
A: -38.1%

Q: With `CC(C)Oc1ccc(C(=O)NCC(=O)N2CCN(S(=O)(=O)/C=C/c3ccccc3)CC2)cc1` as the molecule, how does the “activity, negative = inhibition” value read?
A: -35.9%

Q: With `Cc1cc2sc3ccc(C#CC4(O)CCCCC4)cc3c(=O)c2cc1C` as the molecule, how does the “activity, negative = inhibition” value read?
A: -99.3%

Q: Which “activity, negative = inhibition” value does the source give for `COc1ccc(CCNC(=S)N2CCC(C(=O)c3ccc(F)cc3)CC2)cc1OC` here?
A: -11.8%

Q: For `Nc1nonc1C(=O)NCCNCc1ccc(Cl)c(Cl)c1`, which “activity, negative = inhibition” value is on record?
A: -37%

Q: For `CC(=O)C1=C(c2ccc(F)cc2)N(C(C)=O)n2c(nnc2C2CCCCC2)S1`, which “activity, negative = inhibition” value is on record?
A: -32.7%

Q: For `O=C(CN1CCN(c2ccccn2)CC1)Nc1cccc(C(F)(F)F)c1`, which “activity, negative = inhibition” value is on record?
A: -43.4%

Q: Which “activity, negative = inhibition” value does the source give for `Cc1noc(C)c1COc1ccc(C(=O)N2CCN(c3ccccn3)CC2)cc1` here?
A: -31.9%

Q: Which “activity, negative = inhibition” value does the source give for `Cc1ccc(C)c(Nc2cc(C)nc3ccccc23)c1` here?
A: -30.6%

Q: For `N#C/C(=C/c1ccc(N2CCCCC2)o1)C(=O)NCCc1c[nH]c2ccccc12`, which “activity, negative = inhibition” value is on record?
A: -32%

Q: For `COCC(C)n1c(C)cc(C(=O)COC(=O)c2cc(=O)[nH]c3ccccc23)c1C` (stereo not drawn), which “activity, negative = inhibition” value is on record?
A: -25.1%

Q: With `COc1cccc(/C=N/NC(=O)CSc2nnc(C)n2-c2ccccc2)c1OC` as the molecule, how does the “activity, negative = inhibition” value read?
A: -35.1%

Q: Which “activity, negative = inhibition” value does the source give for `O=C(c1ccc(F)cc1)N1CCC(c2nc(-c3ccc(S(=O)(=O)N4CCCC4)cc3)no2)CC1` here?
A: -35.1%

Q: Which Potency does the source give for `COc1ccc(N=Nc2ccc3ccccc3c2)c(O)c1` here?
A: 22.4 µM (active)

Q: With `COc1ccc(N(C)S(=O)(=O)c2cccc(C(=O)Nc3nc(C)c(C(C)=O)s3)c2)cc1` as the molecule, how does the “activity, negative = inhibition” value read?
A: -50.3%

Q: With `O=C(/C=C\Nc1ccccn1)c1ccccc1` as the molecule, how does the Potency read?
A: 10 µM (active)

Q: Which “activity, negative = inhibition” value does the source give for `O=C(CCCc1nc(-c2ccc(Cl)cc2)no1)NC1CCCC1` here?
A: -49.9%

Q: With `Cc1ccc2nc(-c3ccc(NC(=O)CCN4C(=O)c5ccccc5C4=O)cc3)sc2c1` as the molecule, how does the Potency read?
A: 7.08 µM (active)

Q: Which “activity, negative = inhibition” value does the source give for `O=C(Nc1cccc(S(=O)(=O)N2CCCCC2)c1)c1cnccn1` here?
A: -31.3%

Q: Which “activity, negative = inhibition” value does the source give for `COc1cccc(Nc2c3c(nc4c(-c5ccccc5)c(C)nn24)CCC3)c1` here?
A: -38.7%

Q: With `CC(C)C1NC(=S)N(C2CCCCC2)C1=O` (stereo not drawn) as the molecule, how does the “activity, negative = inhibition” value read?
A: -26.9%

Q: Which “activity, negative = inhibition” value does the source give for `CCOC(=O)NC(=O)/C(C#N)=N/Nc1c(F)cccc1F` here?
A: -29.8%

Q: Which “activity, negative = inhibition” value does the source give for `COc1ccc(NC(=O)c2sc3nc(-c4cc5cccc(OC)c5oc4=O)[nH]c(=O)c3c2C)cc1` here?
A: -12.9%

Q: With `Cc1ccc(S(=O)(=O)N(C)CCCC(=O)Nc2cc(C)ccc2C)cc1` as the molecule, how does the “activity, negative = inhibition” value read?
A: -34.2%

Q: With `Cc1ccc2nc(NC(=O)c3cc(-c4ccco4)nc4ccccc34)sc2c1` as the molecule, how does the “activity, negative = inhibition” value read?
A: -32.7%

Q: For `COc1ccccc1N1CCN(C(=O)c2ccccc2Oc2ccccc2)CC1`, which “activity, negative = inhibition” value is on record?
A: -42.1%

Q: With `CC(=O)c1cccc(NC(=O)CNC(=O)c2cc3ccccc3o2)c1` as the molecule, how does the “activity, negative = inhibition” value read?
A: -36.7%

Q: With `COc1cc(NS(=O)(=O)c2cc(Br)cc3c2N(C(=O)C2CC2)CC3)cc(OC)c1` as the molecule, how does the Potency read?
A: 12.6 µM (active)

Q: Which “activity, negative = inhibition” value does the source give for `COc1ccccc1C(=O)Nc1ccc(-c2cc(C(F)(F)F)nn2-c2ccccc2)cc1` here?
A: -36.9%

Q: Which “activity, negative = inhibition” value does the source give for `N#CC(=C=[N-])c1nc2ccccc2nc1-[n+]1ccccc1` here?
A: -31.6%

Q: For `CC1CCCCN1C(=O)CSc1c2c(nc3cc(Cl)ccc13)CCCC2` (stereo not drawn), which “activity, negative = inhibition” value is on record?
A: -37.7%

Q: For `CCN1CCN(C(=O)C2CCN(c3nnc(C)c4c(C)n(-c5ccc(C)cc5)nc34)CC2)CC1`, which “activity, negative = inhibition” value is on record?
A: -31%

Q: For `CN1/C(=C\C(=O)CSc2nnc(N)s2)C(C)(C)c2ccccc21`, which “activity, negative = inhibition” value is on record?
A: -30.2%

Q: Which “activity, negative = inhibition” value does the source give for `COc1ccccc1N1CCN(c2ncnc3c2cnn3-c2ccc(C)cc2)CC1` here?
A: -32.8%

Q: With `Cc1ccccc1C(c1c(C)n(C)n(-c2ccccc2)c1=O)c1c(C)n(C)n(-c2ccccc2)c1=O` as the molecule, how does the “activity, negative = inhibition” value read?
A: -19%

Q: For `COc1ccc(/C=N/Nc2cc(C)nc3ccccc23)cc1`, which “activity, negative = inhibition” value is on record?
A: -31%

Q: With `Cc1ccc(NC(=O)CN2C(=O)NC3(CCCCC3C)C2=O)cc1S(=O)(=O)N1CCCCC1` (stereo not drawn) as the molecule, how does the “activity, negative = inhibition” value read?
A: -32.2%

Q: For `CN(Cc1nc2ccccc2c(=O)[nH]1)C(=O)c1cccc(S(=O)(=O)N2CCCCCC2)c1`, which “activity, negative = inhibition” value is on record?
A: -38.5%

Q: Which “activity, negative = inhibition” value does the source give for `Cc1ccc(S(=O)(=O)N(C)CCCC(=O)Nc2ccncc2)cc1` here?
A: -35%

Q: For `Cc1oc(-c2nc3ccccc3n2C)cc1C(=O)c1ccccc1`, which Potency is on record?
A: 17.8 µM (active)

Q: With `O=C(COc1ccc(F)cc1)Nc1ccc2nc(SCC(=O)N3CCOCC3)sc2c1` as the molecule, how does the Potency read?
A: 25.1 µM (active)

Q: For `CCOc1ccc(CN2CCNC(=O)C2CC(=O)NCCc2nc(C)c3c(n2)CCC3)cc1` (stereo not drawn), which “activity, negative = inhibition” value is on record?
A: -54%

Q: Which “activity, negative = inhibition” value does the source give for `COc1ccccc1NS(=O)(=O)c1cccc(C(=O)N/N=C/c2ccc(N3CCOCC3)cc2)c1` here?
A: -31.5%

Q: For `Cc1ccc2nc(-c3ccc(NC(=O)COC(=O)c4ccco4)cc3)sc2c1`, which Potency is on record?
A: 12.6 µM (active)

Q: For `Cc1ccc(CSCC(=O)N(C)CC(=O)Nc2c(Cl)cccc2Cl)cc1`, which “activity, negative = inhibition” value is on record?
A: -31.7%

Q: Which “activity, negative = inhibition” value does the source give for `O=C(c1ccc2c(c1)N(Cc1ccccc1F)C(=O)c1ccccc1S2=O)N1CCN(c2ccccc2)CC1` (stereo not drawn) here?
A: -37.1%

Q: With `CC(C)Oc1ccc(CNC(=O)c2cccc(NC(=O)N3CCSc4ncccc43)c2)cc1` as the molecule, how does the Potency read?
A: 20 µM (active)

Q: For `COc1ccc(-c2noc(CN(C(=O)c3cccs3)C(C)C)n2)cc1`, which “activity, negative = inhibition” value is on record?
A: -31%

Q: With `CC(C)C(=O)N1CCC(CN=Cc2c(O)n(C3CCCCC3)c(=O)n(C3CCCCC3)c2=O)CC1` as the molecule, how does the Potency read?
A: 25.1 µM (active)

Q: For `Cc1cc(C)c2nc(C(F)(F)F)nc(N3CCN(C(=O)c4ccco4)CC3)c2c1`, which “activity, negative = inhibition” value is on record?
A: -37.6%

Q: Which “activity, negative = inhibition” value does the source give for `COc1cc(-c2cc(NC=O)c3ncc(-c4cccc(C(F)(F)F)c4)n3c2)cc(OC)c1OC` here?
A: -31.8%

Q: For `O=c1c2ccccc2sc2ccc(C#CC3(O)CCCCC3)cc12`, which “activity, negative = inhibition” value is on record?
A: -68.8%
